Data from PubChem BioAssay (NCATS).
Records with an inconclusive call do not appear. Activity calls are given as the source filed them. The call rests on the fitted dose curve; in most records, active means well fitted curve in the direction sought with a large enough effect; inconclusive means small, poorly fitted or top-dose-only effect, or another doubt; inactive means no such curve, though single readings can be large; an effect the other way counts as inactive or inconclusive.

Key:
[1] = BET inhibitor-based combinations targeting novel dependencies in MECOM-rearranged (r) AML: OCI-AML3 cell line (AID 2202232); conditions: Potency: OCI-AML3 viability; further: nearly all actives have a fitted effect of over 35% in size
Outline: (§1)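 Cells were plated at 500 per well and exposed to an 11-point dose series of each drug for 48 hr. Viability was measured by CellTiter-Glo luminescence, normalized to DMSO and empty-well controls, and summarized as AUC and per-cell-line Z-AUC.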

[2] = BET inhibitor-based combinations targeting novel dependencies in MECOM-rearranged (r) AML: MV-4-11 cell line (AID 2202233); further: nearly all actives have a fitted effect of over 45% in size
Outline: (§2)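 Activity is given as area under the curve and as Z-AUC, mean-centred within each cell line. It comes from 11-point dose curves normalized to DMSO and empty wells. CellTiter-Glo luminescence was read after 48 hr drug exposure of 500 cells/well.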

[3] = BET inhibitor-based combinations targeting novel dependencies in MECOM-rearranged (r) AML: HNT-34 cell line (AID 2202234); further: nearly all actives have a fitted effect of over 35% in size
Outline: as §2

[4] = BET inhibitor-based combinations targeting novel dependencies in MECOM-rearranged (r) AML: UCSD-AML1 cell line (AID 2202235); further: nearly all actives have a fitted effect of over 40% in size
Outline: as §2

[5] = BET inhibitor-based combinations targeting novel dependencies in MECOM-rearranged (r) AML: AML-194 cell line (AID 2202237; further: nearly all actives have a fitted effect of over 40% in size)
Outline: as §1

[6] = BET inhibitor-based combinations targeting novel dependencies in MECOM-rearranged (r) AML: AML-191 cell line (AID 2202236; further: nearly all actives have a fitted effect of over 35% in size)
Outline: as §1
Potency means the concentration at half of the fitted maximal effect.

SMILES	Potency [1]	Potency [2]	Potency [3]	Potency [4]	Potency [5]	Potency [6]
CC(=O)N1CCC(Nc2cc(C(=O)NC[C@H](O)CN3CCc4ccccc4C3)ncn2)CC1	4.2 nM (active)	41.7 nM (active)	inactive	inactive	inactive	–
C[C@]1(C(=O)N(CCCC(=O)O)Cc2cccc(Cl)c2)CCN1C(=O)c1csc2ccccc12	inactive	–	inactive	inactive	inactive	inactive
Cc1ccc(-n2nc(C(C)(C)C)cc2NC(=O)NCc2cc(F)ccc2Oc2ccc3c(cnn3CCO)c2)cc1	14800 nM (active)	18600 nM (active)	–	–	16600 nM (active)	18600 nM (active)
Nc1ncc(C(=O)NC2CN(C(=O)C3CC3)C2)c2ccc(-c3cccc(F)c3)nc12	7420 nM (active)	10500 nM (active)	–	23500 nM (active)	inactive	–
COc1cc([C@@H]2c3cc4c(cc3[C@@H](O[C@@H]3O[C@@H]5CO[C@@H](c6cccs6)O[C@H]5[C@H](O)[C@H]3O)[C@H]3COC(=O)[C@H]23)OCO4)cc(OC)c1O	263 nM (active)	–	235 nM (active)	132 nM (active)	372 nM (active)	332 nM (active)
C=CC(=O)N1CCC[C@H](n2c(=O)n(-c3ccc(Oc4ccccc4)cc3)c3c(N)ncnc32)C1	inactive	–	16600 nM (active)	inactive	–	–
C=C1C(=O)O[C@H]2C[C@H](C)C(/C=C/C(C)=O)=CC[C@H]12	1180 nM (active)	–	3320 nM (active)	2090 nM (active)	–	2350 nM (active)
COc1cccc(-c2c(C)n(Cc3c(F)cccc3C(F)(F)F)c(=O)n(C[C@H](NCCCC(=O)O)c3ccccc3)c2=O)c1F	7420 nM (active)	inactive	–	–	inactive	–
